The values that follow come from the supplement of paper PMC6555819.

What all share (assay): PBM binding z-score (relative to random genomic background probes); higher = stronger binding; sequences stand for … in GC…GCGATTGACAGCGTAGAATGAAGG
For assay [1], the system named is FXR:RXRa (NR concentration 270 nM, RXRa partner concentration 90 nM). The method in brief: (§1)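 On custom Agilent 4×180K arrays, double-stranded probes with 34-nt variable regions carried direct-repeat seeds, single-nucleotide variants, half-site ablations or random human genomic background. Ligand-free nuclear receptor dimers were applied for 1 h, and binding was read with antibodies against each partner (one per run). Binding z-scores come from regression-normalized fluorescence, with the random background probes as reference.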

Assay [2] deals with LXRa:RXRa (NR concentration 270 nM, RXRa partner concentration 90 nM). A digest of the protocol: as §1
For assay [3], the system named is LXRa homodimer (NR concentration 270 nM). The method in brief:
as §1

For assay [4], the system named is LXRb:RXRa (NR concentration 270 nM, RXRa partner concentration 90 nM). A digest of the protocol:
as §1

In assay [5] the test system is LXRb homodimer (NR concentration 270 nM). A digest of the protocol: as §1
Assay [6] has as its system PPARa:RXRa (NR concentration 270 nM, RXRa partner concentration 90 nM). The method in brief: as §1
The subject of assay [7] is PPARg:RXRa (NR concentration 180 nM, RXRa partner concentration 90 nM). A digest of the protocol:
as §1

Assay [8] relates to PPARg:RXRa 270nM:90nM, anti-RXR (NR concentration 270 nM, RXRa partner concentration 90 nM). A digest of the protocol:
as §1

Assay [9] deals with PPARg:RXRa 30nM:10nM, anti-RXR (NR concentration 30 nM, RXRa partner concentration 10 nM). The method in brief: as §1
The test system of assay [10] is PPARg:RXRa 90nM:30nM, anti-RXR (NR concentration 90 nM, RXRa partner concentration 30 nM). A digest of the protocol:
as §1

The test system of assay [11] is PPARg:RXRa DBDmut IVT, anti-RXR (DBD mutation: RXRa K156A/R161A, NR concentration 270 nM, RXRa partner concentration 90 nM). The method in brief: as §1
For assay [12], the system named is PPARg:RXRa IVT, anti-PPARg (NR concentration 270 nM, RXRa partner concentration 90 nM). A digest of the protocol: as §1
The test system of assay [13] is PPARg DBDmut:RXRa IVT, anti-PPARg (DBD mutation: PPARg1 K132A/R137A, NR concentration 270 nM, RXRa partner concentration 90 nM). A digest of the protocol:
as §1

Assay [14] has as its system PPARg DBDmut IVT, anti-PPARg (DBD mutation: PPARg1 K132A/R137A, NR concentration 270 nM). The method in brief: as §1
Assay [15] has as its system PPARg homodimer (NR concentration 180 nM). The method in brief:
as §1

Assay [16] concerns PXR:RXRa (NR concentration 270 nM, RXRa partner concentration 90 nM). A digest of the protocol: as §1
In assay [17] the test system is PXR homodimer (NR concentration 270 nM). A digest of the protocol:
as §1

The test system of assay [18] is RARa:RXR (NR concentration 270 nM, RXRa partner concentration 90 nM). A digest of the protocol:
as §1

For assay [19], the system named is RARa homodimer (NR concentration 270 nM). The method in brief:
as §1

In assay [20] the test system is RARb:RXRa (NR concentration 270 nM, RXRa partner concentration 90 nM). A digest of the protocol:
as §1

With CCTACTGGGGCATAAGGTTACCATAAGCCAGCCC, the PBM binding z-score in [1] was 0.331; in assay [2], 1.69; in assay [3] it was -0.117; in assay [4], 0.717; in assay [5], -0.859; in assay [6], 2.47. Moreover, the PBM binding z-score in [7] was 3.73; in assay [8] it was 4.44; in assay [9], 2.09; in assay [10], 4.09; in assay [11] it was 4.53; in assay [12], 5.02. In addition, the PBM binding z-score is 0.0293 in assay [13]; -0.184 in [14]; 1.28 in [15]; 0.306 in assay [16]; 0.0136 in [17]; 1.42 in [18]. The PBM binding z-score in assay [19] stood at 0.103; in assay [20] it was 1.74.

With CGTCCAAGGTGAAAGGTCAGTGAAGAGATGACGG, the PBM binding z-score was 4.63 in assay [1]; 4.11 in assay [2]; 0.846 in [3]; 3.61 in [4]; -0.321 in assay [5]; 6.01 in assay [6]. Besides, the PBM binding z-score is 9.57 in assay [7]; 8.09 in assay [8]; 7.25 in assay [9]; 8.46 in assay [10]; 2.98 in [11]; 5.2 in [12]. For the same sequence, the PBM binding z-score was -0.368 in assay [13]; -0.702 in assay [14]; 3.24 in assay [15]; 4.74 in assay [16]; 0.474 in assay [17]; 6.87 in assay [18]. Further, the values for the PBM binding z-score in [19] and in assay [20] were 1.47 and 4.62, respectively.

Consider CAGCCTAGGTCAGGGCCTGTATAGGAGGAACGTT, for which the PBM binding z-score in assay [1] is 1.48; in assay [2] it was 0.732; in assay [3], -0.667; in assay [4] it was 0.189; in assay [5], -0.753; in assay [6], 1.95. For the same sequence, the PBM binding z-score was 0.752 in assay [7]; 0.931 in assay [8]; -0.43 in [9]; 0.141 in assay [10]; 1.45 in [11]; 1.31 in [12]. The PBM binding z-score in assay [13] is -0.895; in [14] it was -1.4; in [15] it was 0.134; in assay [16] it was 0.236; in assay [17], -0.76; in assay [18], 0.971. Besides, the PBM binding z-score in assay [19] is -1.2; in [20] it was 3.33.

For the sequence ATCTCTAGGTAAAAGTTCAGCGAATCCCGAGGAT, the PBM binding z-score in assay [1] came out at 1.36; in assay [2], 1.99; in assay [3] it was 1.58; in [4] it was 1.46; in assay [5], 0.982; in [6], 4.39. Besides, the PBM binding z-score amounted to 8.87 in assay [7]; 8.21 in assay [8]; 8.78 in assay [9]; 9.67 in [10]; 2.55 in assay [11]; 4.3 in assay [12]. Moreover, the PBM binding z-score in [13] came out at 1.19; in assay [14], 1.67; in assay [15], 2.4; in [16] it was 2.46; in assay [17] it was 1.54; in assay [18] it was 2.48. In addition, the PBM binding z-score in [19] is 0.715; in assay [20] it was 2.93.

For the sequence TCAGACAGGTGACGGTAACTCAGGTACGCAGTCG, the PBM binding z-score in [1] is -0.0449; in assay [2] it was 0.58; in assay [3] it was -0.354; in [4], 0.0924; in assay [5], -0.599; in assay [6], 0.857. In addition, the PBM binding z-score in assay [7] was found to be 0.69; in [8], 1.72; in assay [9] it was 3.16; in assay [10], 2.51; in [11], 2.24; in assay [12] it was 1.37. In addition, the PBM binding z-score in assay [13] was 0.209; in assay [14] it was 0.0566; in assay [15], 0.126; in assay [16], 0.109; in assay [17], -0.211; in [18], 0.171. For the same sequence, the PBM binding z-score in [19] was determined as 0.103; in assay [20], 0.885.

With AATACAGTGTCACTAGGCCAGAGTAGGTACGAAT, the PBM binding z-score was -0.0447 in [1]; 0.0759 in assay [2]; -0.316 in [3]; -0.0896 in assay [4]; -0.131 in assay [5]; 1.44 in assay [6]. For the same sequence, the PBM binding z-score in assay [7] was 1.82; in assay [8], 1.52; in assay [9] it was 0.462; in assay [10], 0.705; in assay [11], 1.71; in [12], 3.04. For the same sequence, the PBM binding z-score is 0.806 in assay [13]; 0.257 in assay [14]; 0.169 in assay [15]; -0.342 in assay [16]; -0.144 in assay [17]; -0.182 in [18]. Besides, the PBM binding z-score was -0.0529 in [19] and 1.06 in assay [20].

Turning to CCTTACGGGTCACTGACGGGTTATAGCATTTGGA, the PBM binding z-score in assay [1] is 5.28; in [2], 3.6; in assay [3], 0.0563; in assay [4] it was 3.42; in assay [5], 0.119; in assay [6], 4.67. Also, the PBM binding z-score in [7] stood at 4.31; in assay [8], 4.28; in [9] it was 1.63; in assay [10], 2.74; in assay [11], 2.64; in assay [12], 3.56. Besides, the PBM binding z-score in [13] is 0.267; in assay [14], 0.298; in assay [15], 3.14; in assay [16], 3.66; in [17], -0.038; in assay [18] it was 4.82. Further, the PBM binding z-score in assay [19] came out at 0.976; in [20], 4.04.
